Results filed as inconclusive are left out. Where a call stands in place of a potency, no number is given. Values without a mark were called inactive. Activity calls are given as the source filed them. Unless noted, the call rests on the fitted dose curve; in most records, active means well fitted curve in the direction sought with a large enough effect in the repeat runs; inconclusive means weak or mixed curves; inactive means no such curve, though single readings can be large; an effect the other way counts as inactive or inconclusive.
Tests used:
[1] = qHTS assay to identify small molecule antagonists of the estrogen related receptor (ERR) signaling pathway from Tox21 library - cell viability counter screen (AID 1224834); further: nearly all actives have a fitted effect of over 30% in size; further: potency means the concentration at half of the fitted maximal effect
Procedure, shortened: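 Counter screen run in ERR cells (2,000 cells/well): cells pre-incubated 6 h, then treated with compounds for 17.5 h at 37 C. Fluorescence was read 30 min after CellTiter-Fluor addition.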

[2] = target: Luciferin 4-monooxygenase (Photinus pyralis) (UniProt P08659); assay: qHTS assay to identify small molecule inhibitors of firefly luciferase (AID 1224835); further: nearly all actives have a fitted effect of over 25% in size; further: potency means the concentration at half of the fitted maximal effect; on activity change, negative = inhibition: series mostly up to about 120 µM
Chain of Luciferin 4-monooxygenase (Photinus pyralis) (P08659 whole entry, looked up): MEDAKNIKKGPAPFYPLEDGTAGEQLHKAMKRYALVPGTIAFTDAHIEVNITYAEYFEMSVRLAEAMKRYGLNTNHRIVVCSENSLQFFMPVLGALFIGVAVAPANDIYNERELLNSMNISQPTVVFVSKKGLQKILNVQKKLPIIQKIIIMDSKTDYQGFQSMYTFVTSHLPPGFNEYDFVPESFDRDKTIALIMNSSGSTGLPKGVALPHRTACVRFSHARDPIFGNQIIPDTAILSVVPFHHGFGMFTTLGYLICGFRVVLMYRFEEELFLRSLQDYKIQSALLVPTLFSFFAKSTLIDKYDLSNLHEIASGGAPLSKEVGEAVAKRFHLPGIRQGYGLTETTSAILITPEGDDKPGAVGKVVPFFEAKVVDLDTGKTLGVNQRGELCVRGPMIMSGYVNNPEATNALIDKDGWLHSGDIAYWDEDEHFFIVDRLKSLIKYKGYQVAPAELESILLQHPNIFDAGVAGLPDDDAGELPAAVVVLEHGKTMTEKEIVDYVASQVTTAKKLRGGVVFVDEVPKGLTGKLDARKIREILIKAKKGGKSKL
Procedure, shortened: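 Quantitative HTS format; KM concentrations of both substrates. Purified P. pyralis FLuc activity quantified from luminescence images.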

[3] = qHTS assay to identify small molecule agonists of the constitutive androstane receptor (CAR) signaling pathway - cell viability counter screen (AID 1224836); further: series mostly up to about 92 µM; nearly all actives have a fitted effect of over 45% in size
Procedure, shortened: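 HepG2-CYP2B6-hCAR, 2500 cells/well, 4 h pre-incubation; cpd 15 conc + PK11195 0.75 uM final; 23 h, 37 C/5% CO2; CellTiter-Fluor, fluorescence.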

[4] = qHTS assay to identify small molecule antagonists of the constitutive androstane receptor (CAR) signaling pathway - cell viability counter screen (AID 1224837); further: series mostly up to about 92 µM; nearly all actives have a fitted effect of over 45% in size
Procedure, shortened: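 CITCO at 50 nM final was added alongside compounds (15 concentrations) to double-stable hCAR/CYP2B6-2.2kb HepG2 cells. Following 23 hr at 37 C, cell viability was quantified by CellTiter-Fluor fluorescence intensity.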

[5] = target: Nuclear receptor subfamily 1 group I member 3 (Homo sapiens) (UniProt Q14994); assay: qHTS assay to identify small molecule antagonists of the constitutive androstane receptor (CAR) signaling pathway (AID 1224838); further: nearly all actives have a fitted effect of over 40% in size; further: potency means the concentration at half of the fitted maximal effect
Chain of Nuclear receptor subfamily 1 group I member 3 (Homo sapiens) (Q14994 whole entry, looked up): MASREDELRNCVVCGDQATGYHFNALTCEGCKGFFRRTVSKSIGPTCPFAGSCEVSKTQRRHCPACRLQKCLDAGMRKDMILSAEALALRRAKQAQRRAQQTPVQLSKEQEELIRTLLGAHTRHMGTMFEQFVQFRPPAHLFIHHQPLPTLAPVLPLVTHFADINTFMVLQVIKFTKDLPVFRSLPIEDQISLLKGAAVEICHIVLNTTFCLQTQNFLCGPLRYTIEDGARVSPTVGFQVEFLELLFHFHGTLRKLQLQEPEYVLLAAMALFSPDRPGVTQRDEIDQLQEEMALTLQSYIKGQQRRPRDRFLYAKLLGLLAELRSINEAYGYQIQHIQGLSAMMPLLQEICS
Procedure, shortened: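 Inhibition of CITCO-driven (50 nM final) CYP2B6 reporter expression is measured in HepG2 cells stably carrying hCAR. Fifteen compound concentrations are applied for 24 h at 37 C, followed by luciferase luminescence.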

[6] = target: Nuclear receptor subfamily 1 group I member 3 (Homo sapiens) (UniProt Q14994); assay: qHTS assay to identify small molecule agonists of the constitutive androstane receptor (CAR) signaling pathway (AID 1224839); further: series mostly up to about 92 µM; nearly all actives have a fitted effect of over 15% in size
Procedure, shortened: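 HepG2-CYP2B6-hCAR cells, 2500/well, 4 h pre-incubation; compounds 15 conc.; PK11195 0.75 uM final; 24 h, 37 C/5% CO2; ONE-Glo luciferase read.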

[7] = qHTS assay to identify small molecule antagonists of the estrogen related receptor signaling pathway with the pleiotropic PPARgamma coactivator (PGC) from Tox21 10K library - cell viability counter screen (AID 1224840; active means well fitted cell-killing curve with a large enough effect in the repeat runs, not every such curve was filed as active; further: nearly all actives have a fitted effect of over 40% in size)
Procedure, shortened: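 Readout: fluorescence intensity from CellTiter-Fluor after 30 min at 37 C/5% CO2. Preceded by 17.5 h treatment of PGC/ERR cells with DMSO-dissolved compounds, added 6 h post-seeding.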

[8] = qHTS assay to identify small molecule antagonists of the estrogen related receptor signaling pathway with the pleiotropic PPARgamma coactivator (PGC) from Tox21 10K library (AID 1224841; call rule not given here; further: actives are mostly falling curves and most rising ones were filed inactive; nearly all actives have a fitted effect of over 50% in size; further: potency means the concentration at half of the fitted maximal effect; on activity, negative = inhibition: series mostly up to about 92 µM)
Procedure, shortened: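 One-Glo luminescence, measured after half an hour at room temperature, quantified reporter output of PGC/ERR cells. These had been plated at 2,000 per well, incubated 6 h, dosed with compounds in DMSO, then kept 18 h at 37 C.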

[9] = qHTS assay to identify small molecule agonists of the estrogen related receptor signaling pathway with the pleiotropic PPARgamma coactivator (PGC) from Tox21 10K library (AID 1224842); further: nearly all actives have a fitted effect of over 15% in size
Procedure, shortened: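 PGC/ERR reporter cells (NTP line) were seeded 2,000 per well, rested 6 h at 37 C/5% CO2, then pin-dosed with compounds in DMSO for 18 h at 37 C; luciferase read by One-Glo luminescence after 30 min at room temperature.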

[10] = target: Thyrotropin receptor (Homo sapiens) (UniProt P16473); assay: qHTS assay to identify small molecule agonists of the thyroid stimulating hormone receptor (TSHR) signaling pathway (AID 1224843; calls by dose curve; further: nearly all actives have a fitted effect of over 45% in size)
Chain of Thyrotropin receptor (Homo sapiens) (P16473 whole entry, looked up): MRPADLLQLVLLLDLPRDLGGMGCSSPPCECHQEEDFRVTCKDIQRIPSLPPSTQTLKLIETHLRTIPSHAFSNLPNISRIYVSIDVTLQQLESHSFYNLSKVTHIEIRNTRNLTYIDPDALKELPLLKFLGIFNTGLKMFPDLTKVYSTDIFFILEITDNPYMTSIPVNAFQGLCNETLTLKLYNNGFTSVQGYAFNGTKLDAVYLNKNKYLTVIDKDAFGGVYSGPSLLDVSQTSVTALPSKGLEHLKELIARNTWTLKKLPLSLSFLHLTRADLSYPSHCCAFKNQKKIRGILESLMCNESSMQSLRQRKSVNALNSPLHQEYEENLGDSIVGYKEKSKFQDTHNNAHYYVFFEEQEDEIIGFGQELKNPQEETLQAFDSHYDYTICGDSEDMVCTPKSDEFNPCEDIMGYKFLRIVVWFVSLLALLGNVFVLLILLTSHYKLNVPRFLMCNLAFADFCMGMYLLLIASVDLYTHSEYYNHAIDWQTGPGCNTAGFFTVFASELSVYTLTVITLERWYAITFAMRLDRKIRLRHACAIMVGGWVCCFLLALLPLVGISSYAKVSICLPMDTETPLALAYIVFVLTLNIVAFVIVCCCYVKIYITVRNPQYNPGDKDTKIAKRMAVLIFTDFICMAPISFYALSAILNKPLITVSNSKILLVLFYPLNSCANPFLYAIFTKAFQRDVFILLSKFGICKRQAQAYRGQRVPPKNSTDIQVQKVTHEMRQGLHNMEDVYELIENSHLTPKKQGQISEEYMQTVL
Procedure, shortened: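 Compounds are titrated over 15 concentrations, in triplicate, onto TSHR-HEK293 cells seeded at 800/well. Plates sit 30 min at room temperature before cAMP-d2 and anti-cAMP cryptate are added; signal is read after a further hour.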

[11] = qHTS assay to identify small molecule agonists of the hypoxia (HIF-1) signaling pathway - cell viability counter screen (AID 1224844; calls by dose curve; further: nearly all actives have a fitted effect of over 50% in size)
Procedure, shortened: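 In this counter screen, HRE-bla ME-180 cell viability after 17 hrs of compound exposure at 37C was read by CellTiter-Glo luminescence, multiplexed with the beta-lactamase reporter measurement.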

[12] = qHTS assay to identify small molecule agonists of H2AX (AID 1224845; active means well fitted activation curve with a large enough effect in the signal ratio in the repeat runs, not every such curve was filed as active; the % refers to the signal ratio; further: potency means the concentration at half of the fitted maximal effect)
Procedure, shortened: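 Wild-type CHO-K1 cells plated overnight, then exposed 3 hr at 37C to compounds at 15 concentrations (0.76% DMSO). Lysed, then HTRF anti-pH2AX(S139)-cryptate/anti-H2AX-d2 detection after 24 hr at room temperature; emissions 665 and 620 nm.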

[13] = qHTS assay to identify small molecule agonists of the retinoic acid receptor (RAR) signaling pathway (AID 1159553)
Procedure, shortened: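 In this cell-based screen, 1,000 C3RL4 cells per well were cultured overnight, dosed with test chemicals in DMSO for 6 hr, and assessed for RARE luciferase luminescence.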

[14] = qHTS assay to identify small molecule antagonists of the estrogen related receptor (ERR) signaling pathway - cell viability counter screen (AID 1224818); further: series mostly up to about 46 µM
Procedure, shortened: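 Viability of ERR cells, CellTiter-Fluor fluorescence; 17.5 h compound exposure at 37 C, DMSO vehicle; 30 min reagent incubation at 37 C/5% CO2.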

[15] = qHTS assay to identify small molecule antagonists of the retinoic acid receptor (RAR) signaling pathway (AID 1159552; further: nearly all actives have a fitted effect of over 50% in size)
Procedure, shortened: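 Cells of the C3RL4 line were seeded, incubated overnight, then dosed with compounds in DMSO followed immediately by retinol (1 uM final). Six hours later luciferase detection reagent went in; signal was measured after 30 min at RT.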

CC(C#N)(CCC(=O)O)N=NC(C)(C#N)CCC(=O)O (stereo unspecified)
Potency [1]: inactive
Potency [2]: inactive
outcome [3]: inactive
outcome [4]: inactive
Potency [5]: inactive
Potency [6]: inactive
outcome [7]: inactive
Potency [8]: inactive
Potency [9]: inactive
Potency [10]: inactive
Potency [11]: inactive
Potency [12]: inactive

Nc1ccn([C@@H]2O[C@H](CO)[C@@H](O)C2O)c(=O)n1 (stereo partly specified)
Potency [13]: inactive
Potency [1]: inactive
outcome [3]: inactive
outcome [4]: inactive
Potency [6]: inactive
Potency [8]: inactive
Potency [9]: inactive
Potency [11]: inactive
Potency [12]: 56.6 µM (active)

CCN(Cc1ccccc1)c1ccccc1
Potency [13]: inactive
Potency [1]: 24 µM (active)
Potency [2]: inactive
Potency [8]: 42.7 µM (active)
Potency [9]: inactive
Potency [10]: inactive

O=C(O)CNC(=O)c1ccccc1
Potency [1]: inactive
Potency [2]: inactive
outcome [3]: inactive
outcome [4]: inactive
outcome [7]: inactive
Potency [10]: inactive
Potency [11]: inactive
Potency [12]: inactive

CCCn1cc[n+](C)c1C
Potency [13]: inactive
Potency [1]: inactive
Potency [2]: inactive
outcome [3]: inactive
outcome [4]: inactive
outcome [7]: inactive
Potency [11]: inactive
Potency [12]: inactive

CC(C)(C)C(=O)c1ccccc1
Potency [1]: inactive
Potency [2]: inactive
outcome [3]: inactive
outcome [4]: inactive
Potency [5]: inactive
Potency [6]: inactive
outcome [7]: inactive
Potency [10]: inactive
Potency [11]: inactive
Potency [12]: inactive

C=COCC1CCC(COC=C)CC1 (stereo unspecified)
Potency [1]: inactive
Potency [2]: inactive
outcome [3]: inactive
outcome [4]: inactive
Potency [5]: inactive
Potency [6]: inactive
outcome [7]: inactive
Potency [8]: inactive
Potency [9]: inactive
Potency [10]: inactive
Potency [11]: inactive
Potency [12]: inactive

CC(C)NNC(=O)c1ccncc1
outcome [14]: inactive
Potency [1]: inactive
Potency [2]: inactive
outcome [3]: inactive
outcome [4]: inactive
outcome [7]: inactive
Potency [10]: inactive
Potency [11]: inactive
Potency [12]: inactive

O=C(O)c1cn(C2CC2)c2cc(N3CCNCC3)c(F)cc2c1=O
Potency [1]: inactive
outcome [3]: inactive
outcome [4]: inactive
outcome [7]: inactive
Potency [10]: inactive
Potency [11]: inactive
Potency [12]: inactive

O=C(O)CCSCCC(=O)O
Potency [1]: inactive
Potency [2]: inactive
outcome [3]: inactive
outcome [4]: inactive
Potency [5]: inactive
Potency [6]: inactive
outcome [7]: inactive
Potency [10]: inactive
Potency [11]: inactive
Potency [12]: inactive

CC(C)(C)OC(=O)c1cccc(N)c1
Potency [15]: inactive
Potency [1]: inactive
Potency [2]: 57.9 µM (active)
outcome [3]: inactive
outcome [4]: inactive
Potency [5]: inactive
Potency [6]: inactive
outcome [7]: inactive
Potency [10]: inactive
Potency [11]: inactive
Potency [12]: inactive

Nc1ccn([C@@H]2O[C@H](CO)[C@@H](O)C2(F)F)c(=O)n1
Potency [13]: inactive
Potency [1]: inactive
Potency [2]: inactive
outcome [3]: inactive
outcome [4]: inactive
Potency [5]: 0.596 µM (active)
Potency [6]: inactive
Potency [10]: inactive
Potency [11]: inactive
Potency [12]: 0.982 µM (active)

CN(C)CCN(C)CCN(C)C
Potency [1]: inactive
Potency [2]: inactive
outcome [3]: inactive
outcome [4]: inactive
Potency [5]: inactive
Potency [6]: inactive
outcome [7]: inactive
Potency [10]: inactive
Potency [11]: inactive
Potency [12]: inactive

CCCCCCCCCCCCSC
Potency [1]: inactive
Potency [2]: inactive
outcome [3]: inactive
outcome [4]: inactive
Potency [5]: inactive
outcome [7]: inactive
Potency [10]: inactive
Potency [11]: inactive
Potency [12]: inactive

C[C@H]1C[C@H]2[C@@H]3CCC4=CC(=O)C=C[C@]4(C)[C@H]3C(=O)C[C@]2(C)[C@@]1(O)C(=O)CO
Potency [15]: inactive
Potency [1]: inactive
Potency [2]: inactive
outcome [3]: inactive
outcome [4]: inactive
Potency [5]: inactive
Potency [6]: inactive
outcome [7]: inactive
Potency [8]: inactive
Potency [9]: inactive
Potency [10]: inactive
Potency [11]: inactive
Potency [12]: inactive

CCCC[N+](C)(CCCC)CCCC
Potency [1]: inactive
outcome [3]: inactive
outcome [4]: inactive
Potency [5]: inactive
Potency [6]: inactive
outcome [7]: inactive
Potency [10]: inactive
Potency [11]: inactive
Potency [12]: inactive

CC(C)(C)c1ccc(-c2ccc(C(C)(C)C)cc2)cc1
Potency [15]: inactive
Potency [1]: inactive
Potency [2]: inactive
outcome [3]: inactive
outcome [4]: inactive
Potency [5]: inactive
Potency [6]: inactive
outcome [7]: inactive
Potency [8]: inactive
Potency [9]: inactive
Potency [10]: inactive
Potency [11]: inactive
Potency [12]: inactive

CC(CO)(CO)[N+](=O)[O-]
Potency [1]: inactive
Potency [2]: inactive
outcome [3]: inactive
outcome [4]: inactive
outcome [7]: inactive
Potency [10]: inactive
Potency [11]: inactive
Potency [12]: inactive

CC(C)(C#N)Nc1nc(Cl)nc(NC2CC2)n1
Potency [1]: inactive
Potency [2]: inactive
outcome [3]: inactive
outcome [4]: inactive
Potency [5]: inactive
Potency [6]: inactive
outcome [7]: inactive
Potency [10]: inactive
Potency [11]: inactive
Potency [12]: inactive

CCN[C@@H]1C[C@H](N)[C@@H](OC2OC(CN)=CCC2N)[C@H](O)[C@H]1O[C@H]1OC[C@](C)(O)[C@H](NC)[C@H]1O (stereo partly specified)
activity, negative = inhibition [15]: 11.8% [at 0.349 µM]
activation [13]: 1.16% [at 0.756 µM]
viability change, negative = cytotoxic [1]: 5.78% [at 0.349 µM]
activity change, negative = inhibition [2]: -1.17% [at 0.435 µM]
viability change, negative = cytotoxic [3]: 2.22% [at 0.349 µM]
activity change, negative = cytotoxicity [4]: 0.22% [at 0.349 µM]
viability change, negative = cytotoxic [7]: -0.298% [at 0.349 µM]
activity change, negative = cytotoxicity [11]: 3.33% [at 0.29 µM]
activation (H2AX phosphorylation) [12]: -3.19% [at 0.582 µM]

CCC(C)(CCCC(C)C)OC(C)=O (stereo unspecified)
Potency [1]: inactive
Potency [2]: inactive
outcome [3]: inactive
outcome [4]: inactive
Potency [5]: inactive
Potency [6]: inactive
outcome [7]: inactive
Potency [10]: inactive
Potency [11]: inactive
Potency [12]: inactive

C=CC(C)(CCC=C(C)C)OC(=O)CC (stereo unspecified)
Potency [1]: inactive
Potency [2]: inactive
outcome [3]: inactive
outcome [4]: inactive
Potency [5]: inactive
Potency [6]: inactive
outcome [7]: inactive
Potency [10]: inactive
Potency [11]: inactive
Potency [12]: inactive

CC[N+](CC)(CC(=O)Nc1c(C)cccc1C)Cc1ccccc1 (tested in a mixture with another compound)
Potency [1]: inactive
Potency [2]: inactive
outcome [3]: inactive
outcome [4]: inactive
outcome [7]: inactive
Potency [11]: inactive
Potency [12]: inactive

Cc1cc(C)c(N=Nc2c(O)c(S(=O)(=O)O)cc3cc(S(=O)(=O)O)ccc23)cc1C
viability change, negative = cytotoxic [1]: -4.92% [at 8.39 µM]
activity change, negative = inhibition [2]: -6.78% [at 10.5 µM]
viability change, negative = cytotoxic [3]: -15.6% [at 8.39 µM]
activity change, negative = cytotoxicity [4]: 0.232% [at 8.39 µM]
activity, negative = inhibition [5]: -3.25% [at 8.39 µM]
activation [6]: 7.37% [at 8.39 µM]
viability change, negative = cytotoxic [7]: -4.24% [at 8.39 µM]
Potency [8]: 0.959 µM (active)
activation [9]: -8.18% [at 8.39 µM]
activity change, negative = cytotoxicity [11]: -6.32% [at 6.97 µM]
activation (H2AX phosphorylation) [12]: 1.25% [at 14 µM]

Source: PubChem BioAssay (Tox21)
